# BAP1 inh: inhibitors of BAP1 deubiquitinase, primary screen, biochemical, Ub-AMC fluorescence, kinetic. 0.48% of 72,000 active. recombinant BAP1, Ub-AMC hydrolysis fluorescence kinetic; stronger effect = lower value. calls only at 20 µM;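 active = activity remaining at or below 50% of control, provided the compound also passes the data quality filters; inactive = the rest, including low values that fail the filters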;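 also: 100% = DMSO wells rate and 0% = substrate alone blank rate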
# CatB mix inh: cathepsin B inhibitors from pooled compounds, primary screen, biochemical, compound mixtures, AMC fluorescence. AID 488, 2006. P07858. Purified cathepsin B, AMC dipeptide fluorescence. inhibition, %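 (ten-compound pools at 5 µM per compound and 50 µM total)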. 0.06% of 62,000 active; in the data active = inhibition above about 22%, passing the limit was not always enough; inconclusive = no clear call, values can overlap the other calls;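 also: 0% = enzyme without compound and 100% = no enzyme blank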
# CatB block: human cathepsin B inhibitors, primary screen, biochemical, fluorogenic substrate | P07858 | purified cathepsin B, fluorescence | inhibition, %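 (tested at 10 µM)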 | 0.1% of 63,000 active; in the data active = inhibition above about 21%;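 also: 0% = enzyme with no compound and 100% = no enzyme blank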
# CatL inh: inhibitors of human cathepsin L, biochemical. purified cathepsin L, fluorogenic substrate, fluorescence. inhibition, %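 (tested at 10 µM)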. 0.17% of 58,000 active. Procathepsin L (Homo sapiens), P07711; in the data active = inhibition above about 45%;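 also: 0% = enzyme with no compound and 100% = no enzyme blank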
# Target sequence (P07711 114-288 limits assumed): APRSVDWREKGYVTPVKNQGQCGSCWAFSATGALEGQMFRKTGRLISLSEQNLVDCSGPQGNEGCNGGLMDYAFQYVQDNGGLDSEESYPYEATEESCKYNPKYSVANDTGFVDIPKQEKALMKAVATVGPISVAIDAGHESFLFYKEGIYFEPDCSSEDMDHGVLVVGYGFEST
# Target sequence (P07711 292-333 limits assumed): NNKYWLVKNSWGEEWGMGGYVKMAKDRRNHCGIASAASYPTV
# CatS inh: inhibitors of human cathepsin S, biochemical, compound mixtures | inhibition, %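 (tested at 5 µM per compound within 10-compound mixtures)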 | P25774 | recombinant cathepsin S, AMC dipeptide fluorescence, pooled mixtures | 0.06% of 62,000 active; in the data active = inhibition above about 32%, passing the limit was not always enough; inconclusive = no clear call, values can overlap the other calls;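 also: 0% = enzyme without compound and 100% = blank without enzyme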
# Ec RNAP inh: E. coli RNAP inhibitors, biochemical; 0.2% of 62,000 active; DNA-directed RNA polymerase subunit beta (Escherichia coli (strain K12)), P0A8V2; AID 559, 2006; inhibition, %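 (tested at 10 µM)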; E. coli RNA polymerase, fluorescence transcription assay; in the data active = inhibition above about 20%;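 also: 0% = enzyme without compound and 100% = no enzyme blank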
# Starred values were filed as active, the others as inactive; i = inactive; ? = inconclusive; · = no result given; + = active, no number; ! = a repeat was not active. Only some compounds are listed: those with a hit (about 0.81% of all), similar ones and a draw of the others.
SMILES,BAP1 inh,CatB mix inh,CatB block,CatL inh,CatS inh,Ec RNAP inh
COc1ccccc1NC(=O)c1nc[nH]c1C(=O)Nc1ccccc1OC,·,0,1,-8,-5,0
CCOC(=O)c1ccc(NC(=O)CCc2c[nH]c3ccccc23)cc1,i,·,·,·,·,·
CCOC(=O)c1ccc(N=c2oc3ccccc3cc2C(=O)Nc2cccc(C(F)(F)F)c2)cc1,i,·,·,·,·,·
Cc1ccc(N2C(=O)[C@@H]3[C@H](C2=O)C2c4ccccc4C=CN2[C@@H]3C(=O)c2ccco2)cc1 (stereo partly drawn),i,4,6,4,11,7
CCOc1ccc(NC(=O)Cn2nnc(-c3ccccc3NC(=O)C3CC3)n2)cc1,i,-4,-3,33,-1,24*
CC(C)c1ccc(S(=O)(=O)Nc2ccc3oc4c(c3c2)C(=O)CCC4)cc1,i,·,·,·,·,·
C/C(N)=N\S(=O)(=O)c1ccc(Cl)cc1,i,5,29*,15,4,13
Nc1c(C(O)(C(F)(F)F)C(F)(F)F)ccc2ccccc12,+,5,-3,0,-3,4
Cc1nn(-c2ccccc2)c2sc(C(=O)OCN3C(=O)c4ccccc4C3=O)cc12,+,-4,4,13,-4,7
CN(C1CCS(=O)(=O)C1)S(=O)(=O)c1ccc(N2CCCC2=O)cc1 (stereo not drawn),i,6,1,23,13,21*
COc1ccc(C2CC(C(F)(F)F)n3ncc(C(=O)Nc4ccc5c(c4)OCO5)c3N2)cc1 (stereo not drawn),i,·,·,·,·,·
Cc1ccc(C(=O)OCCOC(=O)c2ccc(C)cc2)cc1,i,·,·,·,·,·
Cc1ccc(NC(=O)c2cc3cc(Br)ccc3oc2=O)c(C)c1,i,·,·,·,·,·
COc1ccc(C(=O)C(OC(=O)CNC(=O)c2ccco2)c2ccccc2)cc1 (stereo not drawn),i,12,21*,68*,-2,0
Cc1cc(S(=O)(=O)N2CCN(c3c(C)cccc3C)CC2)ccc1F,i,·,·,·,·,·
O=C(NCc1cccs1)C(Cc1ccccc1)n1cccc1 (stereo not drawn),i,1,5,19,13,23*
CCOC(=O)c1sc2nc(NC(=O)c3cccs3)sc2c1C,i,-2,3,15,-13,6
Nc1cc(OC(=O)c2ccco2)nn1S(=O)(=O)c1ccc(F)cc1,i,60*,61*,8,-3,-6
COc1ccc2nc(CC(C)(C)CC(=O)O)c[n+]([O-])c2c1,·,6,23*,-12,-15,-1
Cc1cc(OCCN2CCOCC2)nc2ccccc12,i,-2,1,3,-5,30*
O=C(CSc1nnc(-c2ccco2)c(-c2ccco2)n1)Nc1ccccc1,·,?,57*,31,15,11
Cc1ccc(S(=O)(=O)n2nc(OC(=O)c3ccco3)cc2N)cc1,i,59*,76*,12,19,12
CCOC(=O)CNS(=O)(=O)c1cc(-c2n[nH]c(=O)c3ccccc23)ccc1C,i,·,23*,7,·,10
O=C(Nc1ccccc1)C1=C(O)CC(c2ccco2)CC1=Nc1ccccc1 (stereo not drawn),i,9,3,0,2,3
CCCCCCCCCCCCCCC[C@H](O)[C@H](N)CO,+,·,·,·,·,·
SMILES,BAP1 inh,CatB mix inh,CatB block,CatL inh,CatS inh,Ec RNAP inh
CCOC(=O)c1cnc(SCC(=O)Nc2cc(OC)cc(OC)c2)nc1N,i,5,2,-4,4,10
CCCCOc1ccc(C2C3CN(C(=O)OCC)CC=C3C(C#N)=C(N)C2(C#N)C#N)cc1OC (stereo not drawn),i,7,2,60*,11,7
N#Cc1c(N2CCCC2)nc(N)c2c(N)nc(N3CCCC3)cc12,i,77*,45*,18,59*,10
C=CCn1c(SCC(=O)c2ccc(NS(=O)(=O)c3ccccc3)cc2)nnc1-c1cccs1,·,·,4,26,·,26*
CC(C)(C)c1cc(Cl)c(O)c(N=Cc2cccc([N+](=O)[O-])c2O)c1,i,·,·,·,·,·
CCOC(=O)C1=C(C)NC(C)=C(C(=O)OC)C1c1cccc(Cl)c1Cl (stereo not drawn),+!,-8,34*,3,-2,7
Cc1ccc(S(=O)(=O)n2nc(OC(=O)c3cccs3)cc2N)cc1,i,47*,64*,-7,4,2

# Screens as filed in PubChem.
